According to the supplement of paper PMC6607015:
Where a name gives a salt, the structure may show the parent alone.

How the values were obtained:
Settings in all cases: compound concentration in added solution (µM; 5 µl added to 20 µl cells): 10; 18 h
A431 [1] = test: LBPA endosome anti-LBPA integrated intensity (sum per cell), Z-score; higher = more LBPA staining
How it was run: (§1)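 Each value is a Z-score normalised in AcuityXpress from per-cell integrated LBPA or filipin intensity, taken over the whole cell or within LBPA endosomes. Duplicate 384-well imaging plates held 5 µl of 10 µM compound solution, onto which 3,500 HeLa MZ or A431 cells in 20 µl were seeded per well. After 18 h the cells were fixed in 4% PFA, stained with 6C4 anti-LBPA antibody, filipin, propidium iodide and CellTracker green, imaged four times per well at 20× and segmented in MetaXpress.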

HeLa MZ [2] = test: as above
How it was run: as §1

A431 [3] = test: whole-cell filipin (free cholesterol) integrated intensity, Z-score; higher = more cholesterol staining
How it was run: as §1

HeLa MZ [4] = test: as above
How it was run: as §1

A431 [5] = test: filipin (cholesterol) integrated intensity within LBPA endosomes, Z-score; higher = more cholesterol in LBPA endosomes
How it was run: as §1

HeLa MZ [6] = test: as above
How it was run: as §1

Compound | LBPA endosome anti-LBPA integrated intensity (z-score) (A431 [1]) | LBPA endosome anti-LBPA integrated intensity (z-score) (HeLa MZ [2]) | whole-cell filipin (z-score) (A431 [3]) | whole-cell filipin (z-score) (HeLa MZ [4]) | filipin (z-score) (A431 [5]) | filipin (z-score) (HeLa MZ [6])
C[C@H](CCC(=O)O)[C@H]1CC[C@H]2[C@@H]3[C@H](O)C[C@@H]4C[C@H](O)CC[C@]4(C)[C@H]3CC[C@]12C [Chenodiol] | -0.496 | -1.46 | -0.897 | -0.999 | -0.575 | -0.773
C[C@]12CC[C@@H]3c4ccc(O)cc4CC[C@H]3[C@@H]1CCC2=O [Estrone] | -0.124 | 0.505 | -0.166 | -0.0664 | -0.236 | -0.151
CS(=O)(=O)OCCCCOS(C)(=O)=O [Busulfan] | -0.537 | -0.499 | -0.466 | 0.544 | -0.535 | -0.476
CC[C@H]1OC(=O)[C@H](C)[C@@H](O[C@H]2C[C@@](C)(OC)[C@@H](O)[C@H](C)O2)[C@H](C)[C@@H](O[C@@H]2O[C@H](C)C[C@H](N(C)C)[C@H]2O)[C@](C)(O)C[C@@H](C)CN(C)[C@H](C)[C@@H](O)[C@]1(C)O [Azithromycin] | 4.39 | 1.79 | 0.331 | 0.115 | 1.25 | 1.45
C=C1c2cccc(O)c2C(=O)C2=C(O)[C@]3(O)C(=O)C(C(N)=O)=C(O)[C@@H](N(C)C)[C@@H]3[C@@H](O)[C@H]12 [Methacycline hydrochloride] | -0.461 | -0.934 | 0.119 | -0.217 | -0.402 | -0.642
NC[C@@H]1O[C@@H](O[C@H]2[C@H](O)[C@@H](O[C@H]3O[C@H](CO)[C@@H](O)[C@H](N)[C@H]3O)[C@H](N)C[C@@H]2N)[C@@H](O)[C@H](O)[C@H]1O [Kanamycin A sulfate] | -0.635 | -0.981 | -0.97 | -0.361 | -0.515 | -0.597
NS(=O)(=O)c1cc2c(cc1C(F)(F)F)NCNS2(=O)=O [Hydroflumethiazide] | -0.486 | -0.967 | -0.738 | -0.664 | -0.455 | -0.522
CNC(=C[N+](=O)[O-])NCCSCc1ccc(CN(C)C)o1 [Ranitidine hydrochloride] | -0.424 | 0.0515 | -1.03 | -1.05 | -0.524 | -0.559
Cc1cc(=O)n(-c2ccccc2)n1C [Antipyrine] | -0.333 | -0.475 | -0.316 | -0.0627 | -0.425 | -0.342
CC(C)(C)NC(=O)[C@H]1CC[C@H]2[C@@H]3CC[C@H]4NC(=O)C=C[C@]4(C)[C@H]3CC[C@]12C [Finasteride] | -0.353 | -0.576 | 0.536 | 0.274 | -0.256 | -0.306
Nc1ccc(S(=O)(=O)Nc2cnc3ccccc3n2)cc1 [Sulfaquinoxaline sodium salt] | -0.491 | -0.359 | -0.235 | -0.279 | -0.43 | -0.432
Cc1noc(NS(=O)(=O)c2ccc(N)cc2)c1C [Sulfisoxazole] | -0.641 | -0.742 | -0.79 | -0.499 | -0.574 | -0.486
Nc1ccn([C@@H]2CS[C@H](CO)O2)c(=O)n1 [Lamivudine] | -0.481 | -0.745 | -0.233 | -0.14 | -0.498 | -0.564
CCN(CC)CCOC(=O)C(c1ccccc1)C1CCCCC1 (stereo not drawn) [Drofenine hydrochloride] | 1.02 | 2.6 | 1.05 | 0.772 | 1.02 | 1.12
CC(=O)OCC(=O)[C@@]1(O)CC[C@H]2[C@@H]3CCC4=CC(=O)C=C[C@]4(C)[C@@]3(F)[C@@H](O)C[C@@]21C [Isoflupredone acetate] | -0.244 | -0.851 | -0.383 | -0.16 | -0.17 | -0.357
O=C1CCc2ccc(OCCCCN3CCN(c4cccc(Cl)c4Cl)CC3)cc2N1 [Aripiprazole] | 3.32 | 2.8 | 2.88 | 2.45 | 3.23 | 4.07
CCCC(=O)Nc1ccc(OCC(O)CNC(C)C)c(C(C)=O)c1 (stereo not drawn) [Acebutolol hydrochloride] | -0.335 | -0.6 | -0.712 | -0.665 | -0.476 | -0.408
O=C(Cn1ccnc1[N+](=O)[O-])NCCO [Etanidazole] | -0.499 | -0.402 | -0.226 | 0.609 | -0.413 | -0.325
Nc1nc(=S)c2ncn([C@@H]3O[C@H](CO)[C@@H](O)[C@H]3O)c2[nH]1 [Thioguanosine] | -0.355 | 1.49 | -1.06 | -0.863 | -0.656 | -0.626
C[C@H](CS)C(=O)N1CCC[C@H]1C(=O)O [Captopril] | -0.394 | -0.389 | -0.482 | 0.478 | -0.442 | -0.261
O=C(O)Cc1cc(I)c(Oc2ccc(O)c(I)c2)c(I)c1 [Tiratricol, 3,3',5-triiodothyroacetic acid] | -0.369 | 0.145 | -0.472 | -0.883 | -0.548 | -0.66
COc1ccccc1N1CCN(CCCCNC(=O)c2ccc3ccccc3c2)CC1 | 2.82 | 1.25 | 2.45 | 2.22 | 2.37 | 3.33
NCCCC(O)(P(=O)(O)O)P(=O)(O)O [Alendronate sodium] | -0.662 | -1.69 | -0.705 | -0.128 | -0.56 | -0.588
CN1C(C(=O)Nc2ccccn2)=C(O)c2sccc2S1(=O)=O [Tenoxicam] | -0.541 | -0.303 | -0.432 | -0.0776 | -0.522 | -0.391

Compound | LBPA endosome anti-LBPA integrated intensity (z-score) (A431 [1]) | LBPA endosome anti-LBPA integrated intensity (z-score) (HeLa MZ [2]) | whole-cell filipin (z-score) (A431 [3]) | whole-cell filipin (z-score) (HeLa MZ [4]) | filipin (z-score) (A431 [5]) | filipin (z-score) (HeLa MZ [6])
C=C1C[C@H]2[C@@H]3C=C(C)C4=CC(=O)CC[C@]4(C)[C@H]3CC[C@]2(C)[C@@]1(OC(C)=O)C(C)=O [Melengestrol acetate] | 1.2 | 1.67 | 2.08 | 1.46 | 1.58 | 1.05
Nc1nc(O)c2ncn(CCC(CO)CO)c2n1 [Penciclovir] | -0.596 | -1.08 | -0.223 | 0.234 | -0.512 | -0.438
COc1cc(C(=O)NS(=O)(=O)c2ccccc2C)ccc1Cc1cn(C)c2ccc(NC(=O)OC3CCCC3)cc12 [Zafirlukast] | -0.518 | -0.847 | -0.458 | -0.494 | -0.486 | -0.569
CC1(C)O[C@@H]2C[C@H]3[C@@H]4C[C@H](F)C5=CC(=O)CC[C@]5(C)[C@H]4[C@@H](O)C[C@]3(C)[C@]2(C(=O)CO)O1 [Flurandrenolide] | -0.226 | -0.763 | -0.173 | 0.429 | -0.236 | -0.297
C/C(=C(\CCOP(=O)(O)O)SC(=O)c1ccccc1)N(C=O)Cc1cnc(C)nc1N [Benfotiamine] | -0.532 | -0.653 | -0.469 | -0.157 | -0.411 | -0.31
CN(C)CC/C=C1/c2ccccc2Sc2ccc(Cl)cc21 [Chlorprothixene hydrochloride] | 4.13 | 2.63 | 1.46 | 0.54 | 2.61 | 2.32
CC(Oc1c(Cl)cccc1Cl)C1=NCCN1 (stereo not drawn) [Lofexidine] | -0.44 | 0.792 | -0.761 | -0.717 | -0.424 | -0.23
CC(=O)OC(C)C[N+](C)(C)C (stereo not drawn) [Methacholine chloride] | -0.38 | 0.107 | -0.0801 | -0.293 | -0.383 | -0.341
CN1CCN(C2=Nc3ccccc3Oc3ccc(Cl)cc32)CC1 [Loxapine succinate] | 0.352 | 1.12 | 0.0252 | -0.743 | 0.0734 | -0.11
Cc1nnc(NS(=O)(=O)c2ccc(N)cc2)s1 [Sulfamethizole] | -0.497 | -0.619 | -0.626 | -0.62 | -0.469 | -0.463
CC(C)NCC(O)COc1ccc(CCOCC2CC2)cc1 (stereo not drawn) [Betaxolol hydrochloride] | 2.57 | 2.19 | 0.139 | -0.283 | 0.614 | 0.292
CC(CNC1CCCCC1)OC(=O)c1ccccc1 (stereo not drawn) [Hexylcaine hydrochloride] | -0.125 | -0.0338 | -0.478 | -0.747 | -0.345 | -0.436
CC(CCc1ccccc1)NCC(O)c1ccc(O)c(C(N)=O)c1 (stereo not drawn) [Labetalol hydrochloride] | 0.794 | 1.06 | 1 | -0.0368 | 0.489 | 0.328
O=C(CCCN1CCC(O)(c2ccc(Br)cc2)CC1)c1ccc(F)cc1 [Bromperidol] | 2.59 | 2.09 | 1.76 | 1.12 | 2.09 | 1.82
OCCN1C[C@H](O)[C@@H](O)[C@H](O)[C@H]1CO [Miglitol] | -0.534 | -0.285 | -0.628 | -0.643 | -0.487 | -0.578
C(=C\c1ccccc1)/CN1CCN(C(c2ccccc2)c2ccccc2)CC1 [Cinnarizine] | -0.223 | 0.618 | -0.605 | -0.52 | -0.314 | -0.0159
CC(C(O)c1ccc(O)cc1)N1CCC(Cc2ccccc2)CC1 (stereo not drawn) [Ifenprodil tartrate] | 0.387 | -0.296 | 0.502 | 0.445 | 0.406 | 0.378
CCCCNc1cc(C(=O)O)cc(S(N)(=O)=O)c1Oc1ccccc1 [Bumetanide] | -0.516 | -0.493 | -0.507 | -0.553 | -0.588 | -0.565
Cc1nc2ccccn2c(=O)c1CCN1CCC(C(=O)c2ccc(F)cc2)CC1 [Pirenperone] | 1.82 | 2.56 | 1.36 | 1.21 | 1.54 | 2.01
CCC(=O)[C@@]1(C)[C@H](C)C[C@H]2[C@@H]3CCC4=CC(=O)C=C[C@]4(C)[C@H]3[C@@H](O)C[C@@]21C [Rimexolone] | -0.0932 | 0.328 | 0.343 | -0.0902 | -0.235 | -0.418
Cc1[nH]c(=O)c(C#N)cc1-c1ccncc1 [Milrinone] | -0.393 | 0.29 | -0.171 | -0.0695 | -0.351 | -0.372
CC1(C)S[C@@H]2[C@H](NC(=O)[C@H](N)c3ccccc3)C(=O)N2[C@H]1C(=O)O [Ampicillin trihydrate] | -0.606 | -0.403 | -0.896 | -0.707 | -0.569 | -0.702
CC(=O)OCC(=O)NCCCOc1cccc(CN2CCCCC2)c1 [Roxatidine Acetate HCl] | -0.585 | -0.0177 | -0.731 | -0.282 | -0.524 | -0.38
CCCc1cc(C(N)=S)ccn1 [Prothionamide] | -0.257 | 0.224 | 0.0431 | -0.0396 | -0.301 | -0.377
